Molecules are shown by their SMILES. Results filed as inconclusive are left out. Activity calls are given as the source filed them. Unless noted, the call rests on the fitted dose curve.

Test [1] addresses Estrogen receptor (Homo sapiens) (UniProt P03372). In words: qHTS assay for small molecule agonists of estrogen receptor alpha signaling (AID 588514).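 Further: 0% = vehicle only and 100% = reference agonist; nearly all actives have a fitted effect of over 70% in size.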 In outline: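 Read-out: CCF4 fluorescence from a beta-lactamase reporter in ER-alpha-UAS-bla HEK 293 cells after 18 hrs of compound exposure at 37 C. Normalized to 20 nM 17-beta-estradiol (100%) and DMSO (0%).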
The target in test [2] is Peroxisome proliferator-activated receptor delta (Homo sapiens) (UniProt Q03181). In words: qHTS assay for small molecule agonists of peroxisome proliferator-activated receptor delta signaling (AID 588534).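 Further: 0% = DMSO basal wells and 100% = positive control agonist at 10 µM.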 An outline of the steps: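 Titration series tested in agonist mode on beta-lactamase reporter cells; 18 hrs at 37 C after a 5 hr pre-incubation. Readout: CCF4 fluorescence, 2 hrs RT. Hill equation gives EC50 and maximal response.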

The nature of test [3]: qHTS assay for small molecule antagonists of peroxisome proliferator-activated receptor delta signaling (AID 588535; active means well fitted inhibition curve with a large enough effect in the signal ratio, with a control signal flat, not every such curve was filed as active; the % refers to the signal ratio;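 on max response: cells co-treated with a PPAR-delta agonist as stimulator during compound exposure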). To be noted: HEK293T PPARd-UAS-bla, beta-lactamase FRET ratio, 18 h; 460 nm channel. An outline of the steps: (§1)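 Antagonist-mode qHTS using GeneBLAzer PPAR-delta-UAS-bla HEK293T cells; compound exposure 18 hrs at 37 C over a titration. Ratiometric CCF4 fluorescence at 460/530 nm; concentration-response points fitted to the Hill equation.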

Test [4] deals with Peroxisome proliferator-activated receptor delta (Homo sapiens) (UniProt Q03181). Described as above. An outline of the steps:
as §1

Test [5] has as its target Vitamin D3 receptor (Homo sapiens) (UniProt P11473). Put plainly: qHTS assay for small molecule antagonists of vitamin D receptor signaling (AID 588541). Further: potency means the concentration at half of the fitted maximal effect. An outline of the steps:
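Antagonist-mode beta-lactamase reporter assay: HEK293T VDR-UAS-bla cells were exposed to titrated compound alongside 1-alpha,25-dihydroxyvitamin D3 at 3 nM final for 16 h. Values were normalized to the 50 nM agonist control and DMSO basal, with IC50 and efficacy from Hill equation fits.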

Test [6] addresses Thyroid hormone receptor beta (Homo sapiens) (UniProt P10828). Put plainly: qHTS assay for small molecule agonists of thyroid hormone receptor beta signaling (AID 588545). In outline: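 Agonist activity was read as beta-lactamase CCF4 fluorescence (405 ex, 460/530 em), scaled between DMSO (0%) and 10 nM T3 (100%), then Hill-fitted for EC50 and efficacy. HEK 293 TR-UAS-bla cells in 2% charcoal/dextran FBS medium were exposed 18 h at 37 C.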

Test [7] has the same target. Put plainly: qHTS assay for small molecule antagonists of thyroid hormone receptor beta signaling (AID 588547; active means well fitted inhibition curve with a large enough effect in the signal ratio, with a control signal flat, not every such curve was filed as active; the % refers to the signal ratio; further: potency means the concentration at half of the fitted maximal effect;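 on activity change % (negative = inhibition): cells stimulated with 0.4 nM T3 agonist during compound exposure; series mostly up to about 77 µM; on the % scale 0 is the no-effect control and ±100 the full control effect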). To be noted: TR-UAS-bla HEK293, beta-lactamase ratio, antagonist mode, 18 h. An outline of the steps: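 Inhibition of T3-driven (0.4nM final) beta-lactamase reporter activity was measured over 0.59 nM to 92 uM compound after 18 h at 37 C. The cells were GripTite HEK293 TR-UAS-bla in charcoal/dextran-stripped serum, with CCF4 ratio read-out and IC50 from Hill fits.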

Test [8] deals with Peroxisome proliferator-activated receptor alpha (Homo sapiens) (UniProt Q07869). Put plainly: qHTS assay for small molecule agonists of the peroxisome proliferator-activated receptor alpha (PPARalpha) signaling pathway (AID 651778; active means well fitted curve in the direction sought with a large enough effect; an effect the other way counts as inactive or inconclusive; further: % of control where 0% means no effect). The note with it: PathHunter PPARalpha complementation, chemiluminescence, 6 h; max response: stronger effect = higher value. An outline of the steps: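 Chemiluminescence from complemented enzyme reported PPARalpha activation in cells after 6 hr of compound treatment at 37 C. The detection reagent was incubated for 60 min at room temperature, and compounds were scored as agonists.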

Test [9] is described as follows: qHTS assay for small molecule agonists of the antioxidant response element (ARE) signaling pathway measured by Nrf2-dependant transcriptional activity (AID 720636; active means well fitted curve in the direction sought with a large enough effect in the repeat runs; an effect the other way counts as inactive or inconclusive; further: potency means the concentration at half of the fitted maximal effect;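 on activation: HepG2 cells with an ARE-driven luciferase reporter; % of control where 0% means no effect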). In outline: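 In HepG2 cells engineered with an Nrf2-responsive luciferase gene, ARE induction was quantified as luminescence after 16 hr compound treatment at 37 C.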
Test [10] can be described thus: qHTS assay for small molecule agonists of the antioxidant response element (ARE) signaling pathway measured by Nrf2-dependant transcriptional activity - cell viability counter screen (AID 720653; active means well fitted curve in the direction sought with a large enough effect in the repeat runs; an effect the other way counts as inactive or inconclusive; further: on the % scale 0 is the no-effect control and ±100 the full control effect). To be noted: ARE-bla HepG2 viability, CellTiter-Glo ATP luminescence, 16 h; max response: stronger effect = lower value. In outline:
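Cytotoxicity counter screen: intracellular ATP quantified by CellTiter-Glo luminescence in the same ARE-bla HepG2 plates, after 16 h compound exposure and a 2 h beta-lactamase substrate step.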

The nature of test [11]: qHTS assay for cell viability of the p53RE-bla HCT-116 cell line (AID 743292; active means well fitted curve in the direction sought with a large enough effect; an effect the other way counts as inactive or inconclusive; further: on the % scale 0 is the no-effect control and ±100 the full control effect; nearly all actives have a fitted effect of over 55% in size). In outline:
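Intracellular ATP of p53RE-bla HCT-116 cells measured by luciferase luminescence following 16 h compound incubation at 37 C; DMSO-only wells served as vehicle controls.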

The nature of test [12]: qHTS assay for small molecule activators of the p53 signaling pathway (AID 651743; active means well fitted activation curve with a large enough effect in the signal ratio, not every such curve was filed as active; the % refers to the signal ratio; further: series mostly up to about 92 µM; % of control where 0% means no effect). To be noted: HCT-116 p53RE-bla, beta-lactamase FRET ratio, 16 h; activation: stronger effect = higher value. An outline of the steps:
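A beta-lactamase reporter under p53 response element control, stably carried by HCT-116 cells, reported pathway activation. Test compounds were applied for 16 hours at 37 C, and fluorescence was measured 2 hours after adding the B/G FRET substrate.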

The nature of test [13]: qHTS assay for small molecule activators of the nuclear factor-kappa B (NF-kB) signaling pathway (AID 651749; active means well fitted activation curve with a large enough effect in the signal ratio; the % refers to the signal ratio; further: series mostly up to about 77 µM; % of control where 0% means no effect). To be noted: NF-kB-bla ME-180 cells, beta-lactamase FRET ratio, 16 h; activation: stronger effect = higher value. In outline:
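FRET-based beta-lactamase detection in ME-180 cells reports NF-kB response-element-driven transcription following overnight (16 hr) compound treatment.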

The nature of test [14]: qHTS assay for cell viability of HEK293 cells (AID 743288; active means well fitted curve in the direction sought with a large enough effect; an effect the other way counts as inactive or inconclusive; further: on the % scale 0 is the no-effect control and ±100 the full control effect; nearly all actives have a fitted effect of over 50% in size). To be noted: ATP luminescence (CellTiter-Glo), 18 h; max response: stronger effect = lower value. An outline of the steps: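 Steps: plate 2,000 parental HEK293 cells per well; incubate ≥5 h, 37 C; add compounds in DMSO; incubate 18 h, 37 C; add CellTiter-Glo; wait 30 min at room temperature; read luminescence.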
Test [15] concerns the target Nuclear receptor subfamily 1 group I member 2 (Rattus norvegicus) (UniProt Q9R1A7). Put plainly: qHTS assay for small molecule activators of the rat pregnane X receptor (rPXR) signaling pathway (AID 651751; call rule not given here; further: 0% is about no effect). To be noted: rPXR reporter cells, luciferase (One-Glo), 24 h.
Test [16] deals with Glucocorticoid receptor (Homo sapiens) (UniProt P04150). Put plainly: qHTS assay for small molecule antagonists of glucocorticoid receptor signaling (AID 588533; active means well fitted inhibition curve with a large enough effect in the signal ratio, with a control signal flat, not every such curve was filed as active; the % refers to the signal ratio;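 further: cells stimulated with 2 nM dexamethasone as agonist; on the % scale 0 is the no-effect control and ±100 the full control effect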). An outline of the steps: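 Antagonist-mode qHTS: compound titrations added to GRE-bla HeLa cells, then dexamethasone 2 nM final; 18 h, 37 C. CCF4 FRET fluorescence normalized to dexamethasone and DMSO; IC50 from Hill fit.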

Test [17] addresses Retinoic acid receptor RXR-alpha (Homo sapiens) (UniProt P19793). In words: qHTS assay for small molecule agonists of retinoid X receptor alpha signaling (AID 588544).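 Further: 0% = DMSO basal wells and 100% = reference agonist.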
Test [18] is described as follows: qHTS assay for small molecule antagonists of retinoid X receptor alpha signaling (AID 588546; active means well fitted inhibition curve with a large enough effect in the signal ratio, with a control signal flat, not every such curve was filed as active; the % refers to the signal ratio;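 further: cells stimulated with 9-cis-retinoic acid as agonist; on the % scale 0 is the no-effect control and ±100 the full control effect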). To be noted: HEK293T RXRa-UAS-bla, beta-lactamase ratio, antagonist mode; measured here: W530 green channel, cytotoxicity proxy. An outline of the steps:
(§2)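 Beta-lactamase reporter inhibition, read as CCF4 fluorescence ratio (ex 405, em 460/530 nm) after 2 h at RT. HEK293T UAS-bla cells, 2500/well, were stimulated with 9-cis-RA at 500 or 100 nM final alongside test compound for 18 h at 37 C.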

Test [19] deals with Retinoic acid receptor RXR-alpha (Homo sapiens) (UniProt P19793). The test is described as above. To be noted: HEK293T RXRa-UAS-bla, beta-lactamase ratio, antagonist mode. An outline of the steps: as §2
Test [20] is described as follows: qHTS assay for environmental chemicals that activate the Aryl hydrocarbon Receptor (AhR) signaling pathway (AID 651777; active means well fitted curve in the direction sought with a large enough effect; an effect the other way counts as inactive or inconclusive; further: % of control where 0% means no effect; nearly all actives have a fitted effect of over 15% in size). To be noted: 1A2-DRE human hepatoma cells, luciferase, 24 h; activation: stronger effect = higher value. In outline:
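Measured luciferase activity, read 30 min after One-Glo addition at room temperature, from human hepatoma cells bearing a dioxin response element–CYP1A2 promoter reporter and exposed to compound for 24 hr at 37 C.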

Nuclear receptor subfamily 1 group I member 2 (Rattus norvegicus), sequence (Q9R1A7 whole entry, looked up): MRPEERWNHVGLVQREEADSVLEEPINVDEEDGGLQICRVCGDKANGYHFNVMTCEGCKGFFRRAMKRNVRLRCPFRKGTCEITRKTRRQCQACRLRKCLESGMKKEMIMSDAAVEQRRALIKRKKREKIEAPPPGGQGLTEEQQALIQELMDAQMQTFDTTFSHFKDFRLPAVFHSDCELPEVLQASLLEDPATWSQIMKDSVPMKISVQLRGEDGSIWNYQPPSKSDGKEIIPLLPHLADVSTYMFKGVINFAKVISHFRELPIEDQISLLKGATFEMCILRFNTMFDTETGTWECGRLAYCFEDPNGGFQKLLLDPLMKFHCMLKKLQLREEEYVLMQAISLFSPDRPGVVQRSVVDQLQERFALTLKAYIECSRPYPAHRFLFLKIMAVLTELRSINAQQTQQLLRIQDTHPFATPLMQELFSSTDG
Thyroid hormone receptor beta (Homo sapiens), sequence (P10828 whole entry, looked up): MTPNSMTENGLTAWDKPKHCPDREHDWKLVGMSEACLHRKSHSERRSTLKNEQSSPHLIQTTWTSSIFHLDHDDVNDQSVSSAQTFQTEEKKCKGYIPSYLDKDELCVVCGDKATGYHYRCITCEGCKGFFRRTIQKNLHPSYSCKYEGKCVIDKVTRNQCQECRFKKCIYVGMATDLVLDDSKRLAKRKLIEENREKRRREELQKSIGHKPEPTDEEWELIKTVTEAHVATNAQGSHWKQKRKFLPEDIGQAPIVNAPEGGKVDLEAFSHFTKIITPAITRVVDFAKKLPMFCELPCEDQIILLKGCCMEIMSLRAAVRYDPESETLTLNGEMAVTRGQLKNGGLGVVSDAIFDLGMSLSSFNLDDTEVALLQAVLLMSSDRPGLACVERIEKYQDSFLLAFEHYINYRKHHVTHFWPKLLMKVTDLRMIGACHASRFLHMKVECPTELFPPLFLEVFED
Glucocorticoid receptor (Homo sapiens), sequence (P04150 whole entry, looked up): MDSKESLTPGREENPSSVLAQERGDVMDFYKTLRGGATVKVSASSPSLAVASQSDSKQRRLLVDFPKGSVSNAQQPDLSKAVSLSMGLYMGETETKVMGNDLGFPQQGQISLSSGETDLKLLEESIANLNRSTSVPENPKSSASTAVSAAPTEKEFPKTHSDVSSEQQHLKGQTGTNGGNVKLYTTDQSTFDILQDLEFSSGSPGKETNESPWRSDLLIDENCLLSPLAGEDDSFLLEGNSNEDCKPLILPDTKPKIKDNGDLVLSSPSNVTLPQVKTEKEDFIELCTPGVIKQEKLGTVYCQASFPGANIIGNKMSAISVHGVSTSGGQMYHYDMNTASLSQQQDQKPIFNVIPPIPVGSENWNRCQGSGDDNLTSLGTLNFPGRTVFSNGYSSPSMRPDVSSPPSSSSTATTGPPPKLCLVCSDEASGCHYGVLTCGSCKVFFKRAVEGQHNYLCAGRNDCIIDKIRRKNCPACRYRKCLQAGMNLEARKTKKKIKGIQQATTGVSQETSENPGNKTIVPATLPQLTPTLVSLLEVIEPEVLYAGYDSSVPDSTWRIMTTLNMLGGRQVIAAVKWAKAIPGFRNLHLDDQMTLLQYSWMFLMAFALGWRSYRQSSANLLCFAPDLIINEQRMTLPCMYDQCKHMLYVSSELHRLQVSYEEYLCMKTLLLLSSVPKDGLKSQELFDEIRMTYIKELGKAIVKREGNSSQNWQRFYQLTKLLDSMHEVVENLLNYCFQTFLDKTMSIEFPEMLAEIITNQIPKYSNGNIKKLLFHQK
Peroxisome proliferator-activated receptor alpha (Homo sapiens), sequence (Q07869 whole entry, looked up): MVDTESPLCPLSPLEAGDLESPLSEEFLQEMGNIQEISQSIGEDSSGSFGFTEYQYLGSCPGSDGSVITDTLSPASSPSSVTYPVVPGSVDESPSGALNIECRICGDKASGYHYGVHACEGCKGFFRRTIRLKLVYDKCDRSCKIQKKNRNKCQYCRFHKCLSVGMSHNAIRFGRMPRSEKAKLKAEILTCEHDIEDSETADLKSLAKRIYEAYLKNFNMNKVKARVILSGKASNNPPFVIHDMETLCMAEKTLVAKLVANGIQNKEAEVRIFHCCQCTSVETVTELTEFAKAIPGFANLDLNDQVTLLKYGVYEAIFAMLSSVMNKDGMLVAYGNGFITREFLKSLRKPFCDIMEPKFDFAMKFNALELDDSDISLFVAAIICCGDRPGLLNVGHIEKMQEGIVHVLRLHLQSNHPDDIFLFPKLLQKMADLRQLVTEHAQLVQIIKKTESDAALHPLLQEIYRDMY
Estrogen receptor (Homo sapiens), sequence (P03372 whole entry, looked up): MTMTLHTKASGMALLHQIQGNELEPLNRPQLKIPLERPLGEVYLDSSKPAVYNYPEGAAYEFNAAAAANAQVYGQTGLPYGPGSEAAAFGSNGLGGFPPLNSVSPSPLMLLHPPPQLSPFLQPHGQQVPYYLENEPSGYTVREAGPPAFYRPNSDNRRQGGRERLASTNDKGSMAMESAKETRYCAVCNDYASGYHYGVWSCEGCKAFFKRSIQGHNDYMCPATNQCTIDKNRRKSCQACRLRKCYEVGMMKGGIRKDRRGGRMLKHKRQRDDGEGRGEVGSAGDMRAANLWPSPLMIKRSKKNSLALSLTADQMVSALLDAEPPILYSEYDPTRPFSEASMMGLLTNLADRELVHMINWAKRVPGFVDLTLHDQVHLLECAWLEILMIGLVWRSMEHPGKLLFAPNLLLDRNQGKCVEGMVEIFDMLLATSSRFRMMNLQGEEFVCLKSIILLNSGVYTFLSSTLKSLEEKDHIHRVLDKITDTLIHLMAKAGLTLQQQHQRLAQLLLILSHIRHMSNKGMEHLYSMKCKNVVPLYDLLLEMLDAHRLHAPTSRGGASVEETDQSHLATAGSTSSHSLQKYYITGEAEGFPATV
Retinoic acid receptor RXR-alpha (Homo sapiens), sequence (P19793 whole entry, looked up): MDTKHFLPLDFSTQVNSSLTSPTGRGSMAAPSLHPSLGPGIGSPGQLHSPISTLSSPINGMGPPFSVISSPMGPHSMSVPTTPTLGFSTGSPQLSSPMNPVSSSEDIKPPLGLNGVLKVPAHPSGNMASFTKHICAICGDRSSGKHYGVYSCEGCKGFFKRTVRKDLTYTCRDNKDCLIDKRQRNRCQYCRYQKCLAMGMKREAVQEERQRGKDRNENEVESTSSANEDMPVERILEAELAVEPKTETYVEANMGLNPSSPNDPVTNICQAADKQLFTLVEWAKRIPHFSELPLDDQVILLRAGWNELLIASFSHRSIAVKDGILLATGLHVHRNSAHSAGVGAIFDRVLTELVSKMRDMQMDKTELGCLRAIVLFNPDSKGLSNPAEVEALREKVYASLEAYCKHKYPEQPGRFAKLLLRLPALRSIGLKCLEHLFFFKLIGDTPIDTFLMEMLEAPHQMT
Vitamin D3 receptor (Homo sapiens), sequence (P11473 whole entry, looked up): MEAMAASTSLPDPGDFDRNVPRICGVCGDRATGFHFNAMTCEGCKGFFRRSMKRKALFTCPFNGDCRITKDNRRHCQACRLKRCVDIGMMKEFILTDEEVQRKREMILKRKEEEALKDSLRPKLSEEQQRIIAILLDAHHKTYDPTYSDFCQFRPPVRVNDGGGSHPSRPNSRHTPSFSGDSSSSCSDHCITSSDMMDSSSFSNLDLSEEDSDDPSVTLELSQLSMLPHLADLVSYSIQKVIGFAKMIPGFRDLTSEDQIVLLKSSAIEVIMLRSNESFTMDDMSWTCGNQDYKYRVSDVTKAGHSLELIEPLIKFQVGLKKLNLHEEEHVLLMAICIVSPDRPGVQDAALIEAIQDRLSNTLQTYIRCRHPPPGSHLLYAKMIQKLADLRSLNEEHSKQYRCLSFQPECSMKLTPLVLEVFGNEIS
Peroxisome proliferator-activated receptor delta (Homo sapiens), sequence (Q03181 whole entry, looked up): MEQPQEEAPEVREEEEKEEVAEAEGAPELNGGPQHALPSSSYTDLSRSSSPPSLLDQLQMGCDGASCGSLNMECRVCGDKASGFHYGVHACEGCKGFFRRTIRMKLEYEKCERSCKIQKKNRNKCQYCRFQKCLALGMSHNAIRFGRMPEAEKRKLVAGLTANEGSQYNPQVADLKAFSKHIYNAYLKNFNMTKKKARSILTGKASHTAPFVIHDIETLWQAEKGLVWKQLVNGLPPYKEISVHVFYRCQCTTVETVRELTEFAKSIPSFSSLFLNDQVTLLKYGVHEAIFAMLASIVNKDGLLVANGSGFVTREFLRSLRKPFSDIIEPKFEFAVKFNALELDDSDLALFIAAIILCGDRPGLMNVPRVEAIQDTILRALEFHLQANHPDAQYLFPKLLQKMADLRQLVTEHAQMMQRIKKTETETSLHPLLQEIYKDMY

On to `COP(=O)(OC)OC(Br)C(Cl)(Cl)Br` (stereo not drawn), for which the Potency entry in test [1], in [4], in test [6] and in test [11] was “inactive” in each case. Besides, the outcome in [2] was inactive. The max response in test [3] was -79.2%; in test [8], -1.63% (inactive); in test [10] it was -24% (inactive). Also, the Potency in test [5] was 44.7 µM (active); in [9], 68.6 µM (active). In test [7], the activity change % (negative = inhibition) was -62.2% (inactive).
As for `O=C(Nc1ccccc1)Nc1ccnc(Cl)c1`, the Potency result in test [1], in test [5], in test [6] and in [11] was “inactive” each time. Also, the activity change % (negative = inhibition) in [7] was 16% (inactive). The activation was 4.1% (inactive) in [12] and -0.762% (inactive) in [13]. Moreover, the max response is -0.317% (inactive) in test [8], -3.22% (inactive) in test [10], -3.84% (inactive) in test [14] and 9.67% (inactive) in test [15].
In the case of `[Ga]#[As]`, the Potency result in test [1], in test [16], in [4], in [5], in test [17] and in [6] was “inactive” throughout. For the same compound, the Potency entry in [9] and in test [11] was “inactive” in each case. The outcome in test [2] was inactive. Further, the max response in test [3] was 33%; in test [18], -11%; in test [19], 6.85% (inactive); in [8] it was -1.03% (inactive); in test [10], -2.5% (inactive); in test [15], -5.29% (inactive). Further, the values for the activation in test [12], in [13] and in test [20] were -1.62% (inactive), -0.5% (inactive) and 0.963% (inactive), respectively.
With `CCCCC(O)(Cn1cncn1)c1ccc(Cl)cc1Cl` (stereo not drawn), the Potency entry in test [1], in test [16], in test [4], in test [9] and in test [11] was “inactive” throughout. Further, the max response in [3] is -34%; in [18], -3.36%; in test [19] it was -17.2% (inactive); in test [8] it was 9.57% (inactive); in [10], -0.171% (inactive). Further, the activation in [12] was -5.41% (inactive); in test [13], 0.388% (inactive); in test [20] it was 2.7% (inactive).
Take `CC1=C(C(=O)Nc2ccccc2)S(=O)(=O)CCO1`: the Potency entry in test [1], in test [6] and in test [11] was “inactive” each time. Moreover, the Potency in test [7] was 39.8 µM (active). In addition, the activation in test [13] is -0.594% (inactive). In addition, the max response in test [8] was -2.04% (inactive); in test [10] it was -1.32% (inactive); in test [14], -49.4% (inactive); in [15], -5.83% (inactive).
For `CC(C)=CC1[C@H](C(=O)OCc2cccc(Oc3ccccc3)c2)C1(C)C` (stereo partly drawn), the Potency result in test [1], in [16], in test [4], in [5], in [17] and in test [6] was “inactive” each time. The Potency entry in test [9] and in test [11] was “inactive” each time. Moreover, the call in test [2] was inactive. The max response in test [3] is 26%; in test [18] it was -13.6%; in test [19] it was 3.36% (inactive); in test [8] it was -1.72% (inactive); in test [10], -3.94% (inactive); in [14], -10.6% (inactive). Besides, the activity change % (negative = inhibition) in test [7] was 2.1% (inactive). In addition, the values for the activation in [12] and in [20] were -1.37% (inactive) and -0.0338% (inactive), respectively.
`CC(C)Oc1cc(-n2nc(C(C)(C)C)oc2=O)c(Cl)cc1Cl`: the Potency result in test [1], in [16], in test [4], in test [5], in test [6] and in test [11] was “inactive” in each case. Also, the max response in [3] was 22.7%; in test [8], 0.863% (inactive); in test [10], -16% (inactive); in test [14], -26.7% (inactive). For the same compound, the activity change % (negative = inhibition) in [7] is -6.22% (inactive). The activation in test [12] was 0.204% (inactive); in test [13], 1.16% (inactive).

These data come from PubChem BioAssay (NCATS).
